Screens: PubChem BioAssay, National Center for Advancing Translational Sciences (NCATS)
Compounds with a hit are over-represented: about 9.3% of the library has one in this group of screens.
SMN2 splice enh = enhancers of SMN2 splice variant expression; HEK293 SMN2-luciferase splicing reporter, luminescence, 30-36 h; Potency, µM (highest dose often 46.1 µM), usual class: activators; hit rate 2.8% among 210,000; further: nearly all actives have a fitted effect of over 55% in size
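HEK293 cells carry an SMN2 […]–luciferase reporter in which exon 7 inclusion puts luciferase in frame. Cells were plated 10-12 h before compound addition, then incubated 30-36 h at 37C. ONE-Glo luminescence was read; sodium butyrate at 4.5 mM final served as control.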
Rab9 prom act = activators of Rab9 promoter; hit rate 2.8% among 320,000; Potency, µM (highest dose often 9.22 µM), actives largely listed as activators; AID 485297; Huh7 Rab9 promoter-luciferase reporter, luminescence, 24 h; further: nearly all actives have a fitted effect of over 60% in size
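Quantitative HTS format; Huh7 Rab9-luciferase reporter cells (1500/well) receive compound 2 h post-plating, incubate 24 h at 37 °C, then get luciferase reagent for 10 min before luminescence reading.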
NPC1 promoter act = activators of NPC1 promoter; hit rate 2.4% among 320,000; AID 485313; Potency, µM (top dose mostly 9.22 µM), most hits filed as activators; Huh7 NPC1 promoter luciferase reporter, 24 h; further: nearly all actives have a fitted effect of over 60% in size
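Huh7 cells stably carrying NPC1 promoter–luciferase, plated in Opti-MEM with 10% FBS for 2 h, were exposed to compound in DMSO for 24 h at 37 °C; luciferase reagent was added for 10 min and luminescence read.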
ELG1 genotoxic = inducers of genotoxicity in HEK293T ELG1-luciferase cells; Potency, µM (titrated, usually from 46 µM), actives largely listed as activators; hit rate 1.3% among 330,000; HEK293T ELG1-luciferase reporter, luminescence, 16 h; further: nearly all actives have a fitted effect of over 60% in size
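After overnight (16 hr) compound treatment at 37 °C, ELG1-luciferase HEK293T cells were lysed with ONE-Glo; luminescence quantified 30 min later at room temperature.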
FLuc counter = firefly luciferase modulation, counter-screen for miR-21 project | P08659 | purified FLuc, Km substrates, luminescence inhibition | Potency, µM (series often up to 57.5 µM), actives largely listed as inhibitors | hit rate 6.9% among 360,000; further: nearly all actives have a fitted effect of over 55% in size
Target sequence (P08659 whole entry, looked up): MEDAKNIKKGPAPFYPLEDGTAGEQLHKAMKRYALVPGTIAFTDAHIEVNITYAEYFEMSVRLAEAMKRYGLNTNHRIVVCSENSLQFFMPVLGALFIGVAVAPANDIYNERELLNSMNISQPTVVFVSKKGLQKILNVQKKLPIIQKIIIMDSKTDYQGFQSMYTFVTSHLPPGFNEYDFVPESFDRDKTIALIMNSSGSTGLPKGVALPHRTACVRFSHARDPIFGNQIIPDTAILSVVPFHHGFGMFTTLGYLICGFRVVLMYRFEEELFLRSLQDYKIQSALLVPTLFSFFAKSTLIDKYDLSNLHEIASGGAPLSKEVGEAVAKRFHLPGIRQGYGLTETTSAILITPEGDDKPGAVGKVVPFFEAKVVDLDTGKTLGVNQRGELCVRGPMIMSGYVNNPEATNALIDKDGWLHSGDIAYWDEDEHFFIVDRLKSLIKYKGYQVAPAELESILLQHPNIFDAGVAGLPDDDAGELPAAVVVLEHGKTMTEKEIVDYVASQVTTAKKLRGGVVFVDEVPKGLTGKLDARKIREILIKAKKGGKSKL
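Biochemical qHTS of compounds, final roughly 60 µM downward over six points, against 10 nM purified firefly luciferase using Km concentrations of substrates (10 uM D-luciferin, 10 uM ATP) in Tris acetate pH 7.5 buffer; luminescence output.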
ELG1 DNA repair = ELG1-dependent DNA repair inhibition. HEK293T ELG1-luciferase reporter, luminescence, 16 h; DNA damage induced by 5-fluorouridine. Potency, µM (top dose mostly 46.1 µM), usual class: inhibitors. hit rate 2.3% among 330,000; further: nearly all actives have a fitted effect of over 55% in size
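Reporter activity after DNA damage by 5-fluorouridine is monitored. Compound-treated cells incubate 16 hr at 37 °C, then ONE-Glo is added for 30 min before luminescence reading.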
Hits are given with their value; - = inactive; ? = inconclusive; . = no result given; [ ] = remark or other dose. The call rests on the fitted dose curve; in most records, active means well fitted curve in the direction sought with a large enough effect; inconclusive means small, poorly fitted or top-dose-only effect, or another doubt; inactive means no such curve, though single readings can be large; an effect the other way counts as inactive or inconclusive.

SMILES	SMN2 splice enh	Rab9 prom act	NPC1 promoter act	ELG1 genotoxic	FLuc counter	ELG1 DNA repair
Oc1ccc(-c2nccc(-c3ccccn3)n2)cc1	.	?	?	?	17µM	?
CC1=NN(C(N)=S)C(=O)C1N=Nc1cccc(C(=O)O)c1 (centres undefined)	.	2.5µM	?	-	4.8µM	-
CCN(c1ccccc1)S(=O)(=O)c1ccc(C(=O)Nc2nnc(-c3ccco3)o2)cc1	-	-	-	-	?	?
Cc1cc(C)nc(SCc2cn3c(C)cccc3n2)n1	.	-	-	-	-	-
COc1cc(/C=C\C(=O)NCc2ccc3[nH]c(C)cc3c2)cc(OC)c1OC	-	-	-	-	?	-
O=C(COC(=O)C1CCC1)NCc1ccccc1Cl	-	-	-	-	24µM	-
COc1cc(O)cc2occ(-c3ccc(O)cc3)c(=O)c12	.	-	-	-	?	?
O=C(Nc1cccnc1Cl)c1cc(-c2ccco2)on1	-	?	-	16µM	5.4µM	?
O=C(CCN1C(=O)c2ccccc2C1=O)N(CCO)Cc1ccccc1	-	-	-	-	-	-
COc1ccc(NC(=O)/C=C/c2ccc(Cl)cc2)cc1	11µM	2.5µM	2.1µM	.	.	.
O=C(CSc1nnc(C2CCCCC2)o1)Nc1ccccc1Cl	.	3.5µM	?	?	?	?
CCOC(=O)c1c(C)n(CCO)c2ccc(O)cc12	-	.	.	.	-	.
CCc1ccc(-c2nc(CN3CCC(C(=O)NCc4ccc(F)cc4)CC3)c(C)o2)cc1	-	-	-	-	?	15µM
Cc1cccc(Nc2nnc(SCC(=O)c3ccc(Br)s3)s2)c1C	.	-	-	-	-	-
Brc1c(CSc2nc3ccccc3o2)nc2ncccn12	-	?	?	?	15.1µM	?
CCc1nnc(NS(=O)(=O)c2ccc(N/C=C\C(=O)c3cccc4ccccc34)cc2)s1	-	-	-	-	-	-
O=C(CNc1ccccc1C(=O)O)c1ccccc1	.	?	-	-	19µM	?
COc1ccc(OCC(=O)N/N=C/C=C/c2ccccc2)cc1	-	-	-	-	4.78µM	-
COc1ccc(NC(=O)Cn2cc(S(=O)(=O)Cc3ccccc3)c3ccccc32)c(OC)c1	-	-	-	-	-	15µM
COc1cc(/C=N/Nc2nc(C)cc(C)n2)ccc1OC(=O)c1ccco1	-	-	-	-	-	-
Cc1ccc(S(=O)(=O)N(C)C)cc1NC(=O)c1cncc(Br)c1	-[1.84 µM]	-	-	-	-	15µM
CN(C(=O)c1cc(Cl)c2c(c1)OCCO2)c1c(N)n(Cc2ccccc2)c(=O)[nH]c1=O	.	-	-	-	-	-
CCOc1cccc(CN2CCC(n3nccc3NC(=O)CCCc3ccccc3)CC2)c1	.	-	-	-	-	6.5µM
CCC(=O)Nc1cccc(-c2nnc(SCC(=O)c3ccccc3)n2C)c1	-	1.78µM	?	?	6.01µM	?
O=c1c(Cl)c(NCc2ccc(F)cc2)cnn1C12CC3CC(CC(C3)C1)C2	-	-	-	-	-	?
SMILES	SMN2 splice enh	Rab9 prom act	NPC1 promoter act	ELG1 genotoxic	FLuc counter	ELG1 DNA repair
Cc1noc(C)c1S(=O)(=O)N(C)C[C@H]1Oc2ccc(NS(=O)(=O)c3ccc(F)cc3)cc2C(=O)N([C@H](C)CO)C[C@@H]1C	.	.	.	-	.	5.8µM
CCN(CC)c1ccc(/C=N/NC(=O)c2ccc3nc[nH]c3c2)c(O)c1	.	-	-	?	13µM	?
Cc1cc(F)ccc1S(=O)(=O)N1CCCOC1CNC(=O)C(=O)NC1CC1 (centres undefined)	.	-	-	-	-	-
COCCn1cnnc1SCC(=O)Nc1sc2c(c1C#N)CCC2	.	-	-	-	.	-
NC(=O)NOCc1ccc(Cl)cc1Cl	-	-	-	-	-	-
COc1ccc(CCNC(=O)COC(=O)c2ccc(S(=O)(=O)N3CCCC3)cc2)cc1OC	.	.	.	-	.	?
O=C(Nc1ccc(Br)cc1)c1cccc(N2C(=O)C3C4CCC(C4)C3C2=O)c1 (centres undefined)	-	-	-	-	?	16.4µM
COc1ccc(-n2nc(C(=O)NCC(=O)N3CCCCCC3)c3ccccc3c2=O)cc1	.	-	-	-	5.36µM	-
COc1ccc(CC(=O)O/N=C(\N)c2ccncc2)cc1	.	-	-	-	-	-
CCOc1cccc(/C(O)=C2/C(=O)C(=O)N(CCN3CCOCC3)C2c2ccncc2)c1 (centres undefined)	-	-	-	-	-	-
COc1ccc(NC(=O)COc2ccccc2)c(OC)c1	-	?	?	18µM	19µM	?
O=C(COC(=O)CCCNC(=O)c1ccc(Cl)cc1)Nc1ccc(Br)cc1	-	-	-	-	3.4µM	-
COCCCn1c(=N)c(C(=O)NC2CCCC2)cc2c(=O)n3cccc(C)c3nc21	-	.	.	.	-	.
Cc1ccc(Cn2ncc3c(N4CCN(Cc5ccc(Cl)cc5)CC4)ncnc32)cc1	-	-	-	-	-	5.8µM
Cc1ccc(Oc2nc3c(c(=O)n(Cc4ccccc4F)c(=O)n3C)n2C)cc1	-	-	-	-	-	18µM
Cc1cccc(NC(=O)Nc2ccc3c(c2)N(C)C(=O)CS3)n1	-	-	-	?	?	-
COc1ccc(N(CC(=O)NCCC(C)C)C(=O)c2snc(C(=O)NC3CCCCC3)c2N)c(OC)c1	.	-	-	-	-	-
c1ccc(-n2ncc3c(NCc4cccs4)ncnc32)cc1	11µM	2µM	3.5µM	10µM	12µM	?
Cc1ccc(Cn2nnc3c(=O)[nH]c(C4CCCN(S(=O)(=O)c5ccccc5)C4)nc32)cc1 (centres undefined)	-	-	-	21µM	-	-
CN(C)c1cccc(C(=O)NCc2ccc3c(c2)OCO3)c1	.	-	-	-	-	-
CCN(CC)c1nc2c(-c3cccc(Br)c3)nnn2c2ccccc12	-	.	.	.	?	.
Cc1nnc(-c2ccccc2)[nH]c1=O	-	-	-	-	-	-
CCOC(=O)Cn1cc(C(=O)c2cccs2)c2ccccc21	0.14µM	-	-	-	?	-
Cc1cccc(OCC(=O)O/N=C(\N)c2ccccn2)c1C	?	?	?	?	9.53µM	?
Cc1ccc(Cl)cc1N1CCN(C(=O)CCC(=O)Nc2ccc3nc(N4CCC(C)CC4)cc(C)c3c2)CC1	-	.	.	.	?	.
SMILES	SMN2 splice enh	Rab9 prom act	NPC1 promoter act	ELG1 genotoxic	FLuc counter	ELG1 DNA repair
Cc1ccc2nc(N3C(=O)C(O)=C(C(=O)c4ccco4)C3c3cccs3)sc2c1 (centres undefined)	-	-	-	-	17µM	?
COc1ccccc1[C@@]1(C)ON(c2ccccc2C(F)(F)F)C1=O	.	-	-	-	-	18µM
O=C(Nc1ccc(F)cc1F)NC1CCCCCCC1	.	?	?	?	12µM	?
CCOC(=O)N1CCN(C(=O)CNC(=O)c2nn(-c3ccc(OC)cc3)c(=O)c3ccccc23)CC1	-	?	-	-	3.79µM	-
Cc1cn(CCC(=O)Nc2ccc(N3CCOCC3)cc2)c2ccccc12	.	?	?	?	13µM	?
CCOc1ccc(Cc2onc3c2C(=O)CCC3)cc1OCC	-	-	-	-	-	-
